{
  "source": "PubChem BioAssay (Tox21)",
  "note": "Activity calls are given as the source filed them. Entries that show only a call come without a potency. The call rests on the fitted dose curve.",
  "data": [
    {"assay": "G protein-coupled receptor (GPCR) small molecule agonists, calcium flux assay: HEK293 wild type cell line counter screen (AID 1920065)", "settings": "HEK293 WT calcium flux, fluorescence, agonist mode; series mostly up to 57.6 µM", "excerpt": "U.S. Tox21 Program National Center for Advancing Translational Sciences [NCATS] Division of Preclinical Innovation [DPI] U.S. Environmental Protection Agency [EPA] National Institutes of Environmental Health Sciences [NIEHS] National Toxicology Program [NTP] U.S. Food and Drug Administration [FDA] Assay overview: The increased intracellular calcium release that occurred upon G protein-coupled receptor (GPCR) activation led to the frequent use of calcium flux assays to detect GPCR activation. For the purpose of studying and screening compounds that may activate GPCR, receptor-overexpressing models were typically generated using Hek293 wild-type (WT) cells. In order to eliminate the compounds that may have induced calcium release for non-specific activation, a counter-assay utilizing calcium flux on Hek293 WT cells was performed. The data were formulated in order to serve as a control for any calcium flux detection utilizing Hek293 cells with either GPCR overexpression or gene modification. The procurement of Hek293 WT cells from ATCC. Fluorescence intensity can be utilized to determine the activation of the compound in a calcium flux assay. As a counter control, this cell line was utilized to screen the Tox21 10K compound library.\nAssay Protocol Summary: Hek293 cells were dispensed at 1500cells/4uL/well in 1536-well black wall/clear bottom plates using a multidrop dispenser. After the assay plates were incubated at a 37 C/5% CO2 incubator for 18 hours, 4 uL of Calcium Dye Solution was added to each well. The plates were incubated at 37 C for 1 hour. For agonist mode, 23 nL of compounds dissolved in DMSO, positive control (ATP) or DMSO only was transferred to the assay plate by a pin tool station. The fluorescence intensity in the plates was measured using FDSS 7000EX kinetic plate reader with a filter set of Ex/Em=480/540 for 3 min at 1 sec intervals. Each test compound was measured at 15 concentrations and in triplicates.", "values": [
      {"smiles": "Nc1ccccc1C(=O)OCC(O)CO", "note": "(stereo not given)", "Potency": "inactive"},
      {"smiles": "BrCCBr", "Potency": "inactive"},
      {"smiles": "O=C(O)Cc1ccccc1", "Potency": "inactive"},
      {"smiles": "NCc1cccnc1", "Potency": "inactive"},
      {"smiles": "ClCCOCOCCCl", "Potency": "inactive"},
      {"smiles": "CCC[N+](=O)[O-]", "Potency": "inactive"},
      {"smiles": "CN(C)C(=O)Nc1ccc(Cl)cc1", "Potency": "inactive"},
      {"smiles": "C[C@@H]1O[C@@H](O[C@H]2C[C@@H](O)[C@]3(CO)[C@H]4[C@H](O)C[C@]5(C)[C@@H](C6=CC(=O)OC6)CC[C@]5(O)[C@@H]4CC[C@]3(O)C2)[C@H](O)[C@H](O)[C@H]1O", "Potency": "inactive"},
      {"smiles": "CC(=O)O", "Potency": "inactive"},
      {"smiles": "ClCOCCl", "Potency": "inactive"},
      {"smiles": "CCOP(=O)(OCC)SCCSCC", "Potency": "inactive"},
      {"smiles": "CC(C)[N+](C)(CCC(C(N)=O)(c1ccccc1)c1ccccc1)C(C)C", "Potency": "inactive"},
      {"smiles": "CC(C)CCCCCOC(=O)c1ccccc1C(=O)OCCCCCC(C)C", "Potency": "inactive"},
      {"smiles": "CCOCN(C(=O)CCl)c1c(C)cccc1CC", "Potency": "inactive"},
      {"smiles": "CNC(=O)O/N=C/C(C)(C)S(C)(=O)=O", "Potency": "inactive"},
      {"smiles": "O=C(NCNC(=O)NC1C(=O)NC(=O)N1CO)NC1C(=O)NC(=O)N1CO", "note": "(stereo not given)", "Potency": "inactive"},
      {"smiles": "BrCC(Br)c1ccccc1", "note": "(stereo not given)", "Potency": "inactive"},
      {"smiles": "CCCCCCCCC(=O)NCc1ccc(O)c(OC)c1", "Potency": "inactive"},
      {"smiles": "N#Cc1ccc(Cl)cc1", "Potency": "inactive"},
      {"smiles": "OCCSCSCCO", "Potency": "inactive"},
      {"smiles": "Fc1cc(Br)ccc1CBr", "Potency": "inactive"},
      {"smiles": "O=C(O)C(F)(F)C(F)(F)C(F)(F)C(F)(F)C(F)(F)C(F)(F)C(F)(F)C(F)(F)F", "Potency": "inactive"},
      {"smiles": "C[C@]1(O)CC[C@H]2[C@@H]3CCC4=CC(=O)CC[C@]4(C)[C@@]3(F)[C@@H](O)C[C@@]21C", "Potency": "inactive"},
      {"smiles": "[N-]=[N+]=[N-]", "Potency": "inactive"},
      {"smiles": "Clc1ccc(C(Cl)(Cl)Cl)cn1", "Potency": "inactive"},
      {"smiles": "Cc1[nH]c(=O)n(C(C)(C)C)c(=O)c1Cl", "Potency": "inactive"},
      {"smiles": "COC(=O)c1ccc(CBr)cc1", "Potency": "inactive"},
      {"smiles": "Nc1ccc(Br)cc1", "Potency": "inactive"},
      {"smiles": "CC(C)(C)C(=O)Cl", "Potency": "inactive"},
      {"smiles": "COc1cc(OC)nc(Oc2cccc(Oc3nc(OC)cc(OC)n3)c2C(=O)O)n1", "Potency": "inactive"},
      {"smiles": "O=C(O)C(F)(F)C(F)(F)C(F)(F)C(F)(F)C(F)(F)C(F)(F)F", "Potency": "inactive"},
      {"smiles": "CC(Cl)Cl", "Potency": "inactive"},
      {"smiles": "Cc1cnc(C2=NC(C)(C(C)C)C(=O)N2)c(C(=O)O)c1", "note": "(stereo not given)", "Potency": "inactive"},
      {"smiles": "OCCOc1ccccc1", "Potency": "inactive"},
      {"smiles": "COc1nc(C)nc(NC(=O)NS(=O)(=O)c2ccccc2Cl)n1", "Potency": "inactive"},
      {"smiles": "c1ccc(OP(Oc2ccccc2)Oc2ccccc2)cc1", "Potency": "inactive"},
      {"smiles": "CCOP(=O)(OCC)OP(=O)(OCC)OCC", "Potency": "inactive"},
      {"smiles": "CN(N=O)c1ccccc1", "Potency": "inactive"},
      {"smiles": "CN(C)N", "Potency": "inactive"},
      {"smiles": "O=P(O)(O)CN(CP(=O)(O)O)CP(=O)(O)O", "Potency": "inactive"}
    ]}
  ]
}
